Tgondii IFNg: inhibitors of Toxoplasma gondii growth with IFN-gamma; Toxoplasma gondii growth in IFN-gamma-treated host cells; hits give low values; activity change, negative = inhibition, % (no concentration beside the values); 69,000 compounds, 3.8% hits; in the data active = activity change below about -70%, passing the limit was not always enough;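 note: host cells are HeLa cells infected with Toxoplasma gondii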
Starred values were filed as active, the others as inactive; ! = a repeat was not active. Only a selection was taken, and hits are over-represented in it overall.

SMILES	Tgondii IFNg
Cc1ccc(C(=O)N2CCOC3CCC2C3Oc2ncccc2F)o1 (configuration not stated)	-15
COc1ccc(C#Cc2cccc(-c3nc(C(=O)Nc4ccc(-c5ccccc5)cc4)cc4c3[C@@H](CCO)N(S(=O)C(C)(C)C)C4)c2)cc1OC (some centres not stated)	-71*
Cc1onc(-c2c(Cl)cccc2Cl)c1-c1nc2cccc(F)c2c(=O)o1	-35
CC(C)NC(=O)Cn1ncc2c(N3CCN(c4ccccn4)CC3)ncnc21	119
c1cnn(CCC2CCN(c3ncnc4c3CCNC4)CC2)c1	4
COCCSc1nnc(NC(=O)c2ccco2)s1	192
Cc1cc2cc(NC(=O)CN3C(=O)NC(C)(c4ccccc4)C3=O)cc(Cl)c2o1 (configuration not stated)	-77*
CN(C)CCN1CCOCC2(CCCN(C(=O)c3ccc4ccccc4n3)C2)C1 (configuration not stated)	8
Cc1ccc2nc(Cc3ccc(NC(=O)CCc4nc5ccccc5[nH]4)cc3)[nH]c2c1	223
CC(C)c1nccc(-c2nccn2Cc2cnn(-c3ccccc3)c2)n1	19
COc1ccc(CN(Cc2cccc(F)c2)C(=O)CC2=CCNCC2)cc1	-43
Cn1c(=O)cc(C(=O)N2CCC(c3ccc(C(=O)O)cc3)C2)c2ccccc21 (configuration not stated)	0
Cc1ccc(-c2nc3c(s2)CN(S(=O)(=O)c2ccc(C)c(C)c2)CC3)cc1	-25
Cc1cc(F)ccc1S(=O)(=O)NCCc1sc(-c2ccc(Cl)cc2)nc1C	362
CN(CC1=CC[C@H]2C[C@@H]1C2(C)C)Cc1nnc(-c2ccccc2)o1	-38
COc1cc(F)ccc1-c1c(-c2ccccc2)ncn1CCS(C)(=O)=O	-1
CC(c1ccon1)N(C)CC(=O)Nc1nc2ccccc2[nH]1 (configuration not stated)	19
COc1ncccc1-c1cccc(-c2nnc(C)s2)c1	-94*
CC(C)(C)C(=O)N1CCN(C2c3ccccc3-c3ccccc32)CC1	-94*
COc1cccc(CC(=O)Nc2ccc(-c3nc(Cn4cccn4)c(C)o3)cc2)c1	-44
Cc1noc(C)c1NC(=O)Nc1ccc2c(c1)C(=O)N([C@@H](C)CO)C[C@H](C)[C@@H](CN(C)S(=O)(=O)c1cccs1)OCCCC[C@@H](C)O2	337
Cc1nnsc1C(=O)N1CCN(c2ccccn2)CC1	-6
O=C(CC(F)(F)F)N1C[C@@H]2[C@H](c3ccccc31)[C@@H](CO)N2C(=O)C1CCCCC1	8
CO[C@@H]1c2ccccc2C2(CCN(Cc3[nH]cc(C)c(=O)c3C)CC2)[C@H]1O	13
O=C(CN1C(=O)CCc2cc(S(=O)(=O)N3CCCCC3)ccc21)Nc1ccccc1	-22
SMILES	Tgondii IFNg
CCc1ccc(CNC(=O)Cn2ncc3c(N4CCN(c5ccccn5)CC4)ncnc32)cc1	31
O=C1NC(=Nc2ccc(Cl)cc2)SC1Cc1ccccc1 (configuration not stated)	-92*
COc1ccc(CCNC(=O)c2nc(-c3cccc(F)c3)n3c2CCCCC3)cc1OC	-115*
Cc1c[nH]c(CNC(=O)C2CCCN2C(=O)C2CCCCC2)c(C)c1=O (configuration not stated)	-25
C=CC(=O)Nc1cc(Nc2nccc(-c3cn(C)c4ccccc34)n2)c(OC)cc1N(C)CCN(C)C	-74*
CCOc1cc(CCC(=O)Nc2n[nH]c(CC)n2)on1	39
Cc1ccoc1C(=O)N1CCCc2c(c(=O)n(C)n2C)C1	-1
c1ccc2c(c1)CCCc1cc(NCCN3CCOCC3)nnc1-2	17
O=C(NCCc1csc(-c2cccc(F)c2)n1)c1cccc(Br)c1	-81*
Cc1ccccc1C(=O)NN1C(=O)c2ccccc2C1=O	-31
CC(C)CN1C(=O)CCc2cc(NS(=O)(=O)c3ccccc3F)ccc21	-59
Cc1oc(-c2ccc(NC(=O)c3ccccc3C(F)(F)F)cc2)nc1Cn1cccn1	-46
O=S(=O)(NCCc1csc(-c2ccc(F)cc2)n1)c1ccc2c(c1)CCCC2	-45
O=C(NCc1cccnc1Oc1ccc(F)cc1F)[C@@H]1C[C@@H](O)CN1	-22
COc1cc(N2C[C@H]3CC=C(C)C[C@H]3C2)ncn1	-48
CC(C)c1cc(C(=O)N2CCCC(c3[nH]ncc3-c3ccccc3)C2)on1 (configuration not stated)	-4
Cc1ccc(OCC(=O)NCCc2sc(-c3cccc(F)c3)nc2C)cc1	1
COc1ccc(C(=O)N2C[C@@H]3[C@H](c4ccccc42)[C@H](CO)N3Cc2ccccc2Cl)cc1	-1
Cc1ncsc1CCN(C)C(=O)[C@H]1Cc2ccccc2CN1	1
Cc1nnsc1C(=O)Nc1ccc(-n2nc(C(F)(F)F)cc2C(F)(F)F)cc1	-81*
O=C1c2cccc3cccc(c23)C(=O)N1c1ccc2ncccc2c1	-36
O=C(NCC(c1ccccc1)c1c[nH]c2ccccc12)c1ccc(C(F)(F)F)cc1 (configuration not stated)	-88*
Cc1nc(C)n(CC(=O)N2CCc3sccc3C2c2cccs2)n1 (configuration not stated)	15
Clc1nc2ccccc2c2[nH]c3ccccc3c12	-95*
CCOC(=O)c1nc(Nc2ccc(CC)cc2)c2ccccc2n1	-38
SMILES	Tgondii IFNg
N#C[C@@H]1[C@@H](c2ccccc2C2=CCCCC2)[C@H](CO)N1C(=O)CN1CCOCC1	-33
CCCCOc1cc(C(=O)NCCN(CC)CC)c2ccccc2n1	-28
CN(C)CCOCC1CCC2C1OCCN2Cc1cccs1 (configuration not stated)	-4
O=C(O)CSCC(=O)NC1CCN(Cc2ccccc2)CC1	-13
COc1ccc(CCCNC(=O)c2ccc(N3CC(O)C3)nc2)cc1	-1
CO[C@@]12[C@@H]3NC3CN1C1=C(C(=O)C(N)=C(C)C1=O)[C@@H]2COC(N)=O (some centres not stated)	-80*
O=C(c1nc(-c2ccc(Cl)cc2)n2c1CCCCC2)N1CCN(c2ncccn2)CC1	14
CCOC(=O)c1cnc2ccc(C(=O)OC)cc2c1Nc1ccc2c(c1)OCCO2	-72*!
CC(NC(=O)c1nc(N2CCOCC2)c2ccccc2n1)c1ccccc1 (configuration not stated)	-44
COc1ccccc1-c1noc(-c2c(O)c3cc(Cl)ccc3[nH]c2=O)n1	-34
COCC12CCCOC1CCN(C(=O)C1=CCCC1)C2 (configuration not stated)	-81*
CNC(=O)CC(C)N(C)Cc1nc[nH]c1C (configuration not stated)	10
CNC(=O)C(C)N(C)Cc1cnc(-c2ccccc2C)s1 (configuration not stated)	-14
COc1ccccc1CNC(=O)c1c(O)c2ccccc2n(-c2ccccc2)c1=O	48
COc1cccc(-n2c(=O)c(C(=O)Nc3ccc(F)c(F)c3)c(O)c3cccnc32)c1	256
N#Cc1ccc(N2CCC3(CC2)CC(Oc2cccnc2)CO3)cc1 (configuration not stated)	-51
CC[C@@H](C(=O)O)[C@@H]1O[C@@H]([C@@H](C)[C@H](O)[C@H](C)C(=O)[C@H](CC)[C@H]2O[C@]3(C=C[C@@H](O)[C@]4(CC[C@@](C)(C5CC[C@](O)(CC)[C@H](C)O5)O4)O3)[C@H](C)C[C@@H]2C)[C@@H](C)C[C@H]1C (some centres not stated)	-81*

Screens (PubChem)
